In the supplement of paper PMC7411054:
Counter-ions that a name gives are not always drawn.

What was measured:
Assay in all cases: phenotypically active (imaging signature differs from DMSO and reproducible) at any of 0.3-9 uM (binary (1 = active, 0 = inactive)); higher = active
Settings in all cases: treatment time: 24 h
A549-ACTB-RAB5A = tested on: A549-ACTB-RAB5A
Method in brief: (§1)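 Four wells per concentration (0.3, 1, 3 or 9 µM) were treated for 24 h in each of fifteen gene-edited reporter lines from A549, HepG2 and WPMY1 cells, then imaged live. After normalising live-cell features to solvent control wells, deviation was defined as ≥3 of 4 wells lying past the 95th percentile of control Euclidean distances. Reproducibility was defined as a median replicate Pearson correlation above the 95th percentile of non-replicates. Both had to hold for phenotypic activity.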

A549-CANX-COX4 = tested on: A549-CANX-COX4
Method in brief: as §1

A549-GM130-SQSTM1 = tested on: A549-GM130-SQSTM1
Method in brief: as §1

A549-TP53BP1-CLTA = tested on: A549-TP53BP1-CLTA
Method in brief: as §1

A549-TUBA1B-RELA = tested on: A549-TUBA1B-RELA
Method in brief: as §1

HepG2-ACTB-RAB5A = tested on: HepG2-ACTB-RAB5A
Method in brief: as §1

HepG2-CANX-COX4 = tested on: HepG2-CANX-COX4
Method in brief: as §1

HepG2-GM130-SQSTM1 = tested on: HepG2-GM130-SQSTM1
Method in brief: as §1

HepG2-TP53BP1-CLTA = tested on: HepG2-TP53BP1-CLTA
Method in brief: as §1

HepG2-TUBA1B-RELA = tested on: HepG2-TUBA1B-RELA
Method in brief: as §1

WPMY1-ACTB-RAB5A = tested on: WPMY1-ACTB-RAB5A
Method in brief: as §1

WPMY1-CANX-COX4 = tested on: WPMY1-CANX-COX4
Method in brief: as §1

WPMY1-GM130-SQSTM1 = tested on: WPMY1-GM130-SQSTM1
Method in brief: as §1

WPMY1-TP53BP1-CLTA = tested on: WPMY1-TP53BP1-CLTA
Method in brief: as §1

WPMY1-TUBA1B-RELA = tested on: WPMY1-TUBA1B-RELA
Method in brief: as §1

Measured: phenotypically active

CC(C(=O)O)c1ccc(C(=O)c2cccs2)cc1 (stereo not given) [suprofen]
inactive: A549-ACTB-RAB5A 0 | A549-CANX-COX4 0 | A549-GM130-SQSTM1 0 | A549-TP53BP1-CLTA 0 | A549-TUBA1B-RELA 0 | HepG2-ACTB-RAB5A 0 | HepG2-CANX-COX4 0 | HepG2-GM130-SQSTM1 0 | HepG2-TP53BP1-CLTA 0 | HepG2-TUBA1B-RELA 0 | WPMY1-ACTB-RAB5A 0 | WPMY1-CANX-COX4 0 | WPMY1-GM130-SQSTM1 0 | WPMY1-TP53BP1-CLTA 0 | WPMY1-TUBA1B-RELA 0

COC(=O)/C=C/c1cccc(N(Cc2ccc(-c3ccc(N(C)C)cc3)cc2)C(=O)C2CCCCC2)c1 [fexaramine]
inactive: A549-ACTB-RAB5A 0 | A549-CANX-COX4 0 | A549-GM130-SQSTM1 0 | A549-TP53BP1-CLTA 0 | A549-TUBA1B-RELA 0 | HepG2-ACTB-RAB5A 0 | HepG2-CANX-COX4 0 | HepG2-GM130-SQSTM1 0 | HepG2-TP53BP1-CLTA 0 | HepG2-TUBA1B-RELA 0 | WPMY1-ACTB-RAB5A 0 | WPMY1-CANX-COX4 0 | WPMY1-GM130-SQSTM1 0 | WPMY1-TP53BP1-CLTA 0 | WPMY1-TUBA1B-RELA 0

O=C(/C=C/c1ccc(O)c(O)c1)O[C@@H]1C[C@](O)(C(=O)O)C[C@@H](O)[C@H]1O [Chlorogenic acid]
inactive: A549-ACTB-RAB5A 0 | A549-CANX-COX4 0 | A549-GM130-SQSTM1 0 | A549-TP53BP1-CLTA 0 | A549-TUBA1B-RELA 0 | HepG2-ACTB-RAB5A 0 | HepG2-CANX-COX4 0 | HepG2-GM130-SQSTM1 0 | HepG2-TP53BP1-CLTA 0 | HepG2-TUBA1B-RELA 0 | WPMY1-ACTB-RAB5A 0 | WPMY1-CANX-COX4 0 | WPMY1-GM130-SQSTM1 0 | WPMY1-TP53BP1-CLTA 0 | WPMY1-TUBA1B-RELA 0

COc1ccc2[nH]c(S(=O)Cc3ncc(C)c(OC)c3C)nc2c1 (stereo not given) [omeprazole]
inactive: A549-ACTB-RAB5A 0 | A549-CANX-COX4 0 | A549-GM130-SQSTM1 0 | A549-TP53BP1-CLTA 0 | A549-TUBA1B-RELA 0 | HepG2-ACTB-RAB5A 0 | HepG2-CANX-COX4 0 | HepG2-GM130-SQSTM1 0 | HepG2-TP53BP1-CLTA 0 | HepG2-TUBA1B-RELA 0 | WPMY1-ACTB-RAB5A 0 | WPMY1-CANX-COX4 0 | WPMY1-GM130-SQSTM1 0 | WPMY1-TP53BP1-CLTA 0 | WPMY1-TUBA1B-RELA 0

CCCC(=O)O [Sodium butyrate]
inactive: A549-ACTB-RAB5A 0 | A549-CANX-COX4 0 | A549-GM130-SQSTM1 0 | A549-TP53BP1-CLTA 0 | A549-TUBA1B-RELA 0 | HepG2-ACTB-RAB5A 0 | HepG2-CANX-COX4 0 | HepG2-GM130-SQSTM1 0 | HepG2-TP53BP1-CLTA 0 | HepG2-TUBA1B-RELA 0 | WPMY1-ACTB-RAB5A 0 | WPMY1-CANX-COX4 0 | WPMY1-GM130-SQSTM1 0 | WPMY1-TP53BP1-CLTA 0 | WPMY1-TUBA1B-RELA 0

C[C@H](NC(=O)CCc1nc2ccccc2c(=O)[nH]1)c1ccccc1
inactive: A549-ACTB-RAB5A 0 | A549-CANX-COX4 0 | A549-GM130-SQSTM1 0 | A549-TP53BP1-CLTA 0 | A549-TUBA1B-RELA 0 | HepG2-ACTB-RAB5A 0 | HepG2-CANX-COX4 0 | HepG2-GM130-SQSTM1 0 | HepG2-TP53BP1-CLTA 0 | HepG2-TUBA1B-RELA 0 | WPMY1-ACTB-RAB5A 0 | WPMY1-CANX-COX4 0 | WPMY1-GM130-SQSTM1 0 | WPMY1-TP53BP1-CLTA 0 | WPMY1-TUBA1B-RELA 0

Cc1ccc([N+](=O)[O-])cc1S(=O)(=O)N(C)C
inactive: A549-ACTB-RAB5A 0 | A549-CANX-COX4 0 | A549-GM130-SQSTM1 0 | A549-TP53BP1-CLTA 0 | A549-TUBA1B-RELA 0 | HepG2-ACTB-RAB5A 0 | HepG2-CANX-COX4 0 | HepG2-GM130-SQSTM1 0 | HepG2-TP53BP1-CLTA 0 | HepG2-TUBA1B-RELA 0 | WPMY1-ACTB-RAB5A 0 | WPMY1-CANX-COX4 0 | WPMY1-GM130-SQSTM1 0 | WPMY1-TP53BP1-CLTA 0 | WPMY1-TUBA1B-RELA 0

CC[C@]12CCCN3CCc4c(n(c5ccccc45)[C@@](O)(C(=O)OC)C1)[C@@H]32 [Vincamine]
inactive: A549-ACTB-RAB5A 0 | A549-CANX-COX4 0 | A549-GM130-SQSTM1 0 | A549-TP53BP1-CLTA 0 | A549-TUBA1B-RELA 0 | HepG2-ACTB-RAB5A 0 | HepG2-CANX-COX4 0 | HepG2-GM130-SQSTM1 0 | HepG2-TP53BP1-CLTA 0 | HepG2-TUBA1B-RELA 0 | WPMY1-ACTB-RAB5A 0 | WPMY1-CANX-COX4 0 | WPMY1-GM130-SQSTM1 0 | WPMY1-TP53BP1-CLTA 0 | WPMY1-TUBA1B-RELA 0

OC(CCN1CCCCC1)(c1ccccc1)C1CC2C=CC1C2 (stereo not given) [biperiden]
inactive: A549-ACTB-RAB5A 0 | A549-CANX-COX4 0 | A549-GM130-SQSTM1 0 | A549-TP53BP1-CLTA 0 | A549-TUBA1B-RELA 0 | HepG2-ACTB-RAB5A 0 | HepG2-CANX-COX4 0 | HepG2-GM130-SQSTM1 0 | HepG2-TP53BP1-CLTA 0 | HepG2-TUBA1B-RELA 0 | WPMY1-ACTB-RAB5A 0 | WPMY1-CANX-COX4 0 | WPMY1-GM130-SQSTM1 0 | WPMY1-TP53BP1-CLTA 0 | WPMY1-TUBA1B-RELA 0

Cc1cc(/N=N/c2cc(S(=O)(=O)O)c(C)cc2C)c(N)cc1O [Ischemin sodium salt]
inactive: A549-ACTB-RAB5A 0 | A549-CANX-COX4 0 | A549-GM130-SQSTM1 0 | A549-TP53BP1-CLTA 0 | A549-TUBA1B-RELA 0 | HepG2-ACTB-RAB5A 0 | HepG2-CANX-COX4 0 | HepG2-GM130-SQSTM1 0 | HepG2-TP53BP1-CLTA 0 | HepG2-TUBA1B-RELA 0 | WPMY1-ACTB-RAB5A 0 | WPMY1-CANX-COX4 0 | WPMY1-GM130-SQSTM1 0 | WPMY1-TP53BP1-CLTA 0 | WPMY1-TUBA1B-RELA 0

O=C(O)[C@H](O)[C@@H](O)[C@H](O[C@@H]1O[C@H](CO)[C@H](O)[C@H](O)[C@H]1O)[C@H](O)CO [Lactobionic acid]
inactive: A549-ACTB-RAB5A 0 | A549-CANX-COX4 0 | A549-GM130-SQSTM1 0 | A549-TP53BP1-CLTA 0 | A549-TUBA1B-RELA 0 | HepG2-ACTB-RAB5A 0 | HepG2-CANX-COX4 0 | HepG2-GM130-SQSTM1 0 | HepG2-TP53BP1-CLTA 0 | HepG2-TUBA1B-RELA 0 | WPMY1-ACTB-RAB5A 0 | WPMY1-CANX-COX4 0 | WPMY1-GM130-SQSTM1 0 | WPMY1-TP53BP1-CLTA 0 | WPMY1-TUBA1B-RELA 0

NC[C@H](O)c1ccc(O)c(O)c1 [norepinephrine]
inactive: A549-ACTB-RAB5A 0 | A549-CANX-COX4 0 | A549-GM130-SQSTM1 0 | A549-TP53BP1-CLTA 0 | A549-TUBA1B-RELA 0 | HepG2-ACTB-RAB5A 0 | HepG2-CANX-COX4 0 | HepG2-GM130-SQSTM1 0 | HepG2-TP53BP1-CLTA 0 | HepG2-TUBA1B-RELA 0 | WPMY1-ACTB-RAB5A 0 | WPMY1-CANX-COX4 0 | WPMY1-GM130-SQSTM1 0 | WPMY1-TP53BP1-CLTA 0 | WPMY1-TUBA1B-RELA 0
